KCNQ2 pot = enhances the rat KCNQ2 potassium channel | 310,000 compounds, 0.54% hits | O88943 | B-score at 10 µM | CHO-K1 KCNQ2, FluxOR thallium flux fluorescence; hits give high values | AID 2239;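 active = fluorescence ratio B-score at least 3 SD of library B-scores, with initial fluorescence B-score within 3 of them, cut at about 5.3 in these data; same plate scores as AID 2156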;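 also: B-score of peak minus minimum over baseline fluorescence ratio after K+ and Tl+ stimulus; positive B-score means potentiation of KCNQ2 with more thallium influx and brighter signal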
KCNQ2 block = inhibitors of rat KCNQ2 potassium channel; 310,000 compounds, 1.1% hits; CHO-K1 KCNQ2, FluxOR thallium flux, 20 min; hits give low values; O88943; B-score at 10 µM; AID 2156;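 active = fluorescence ratio B-score at most minus 3 library SDs, with starting brightness B-score within 2 library SDs, cut at about -5.5 in these data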
Kir21 conf inh = confirmation of mouse Kir2.1 potassium channel inhibitors; Tl flux remaining, % of negative control (hits give low values), % at 10 µM; 2,300 compounds, 41% hits; Kir2.1-expressing cells, FluxOR thallium flux fluorescence; hits give low values; shares compounds with KCNQ2 pot; AID 2032;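 active = Primary-screen hit whose thallium flux fell at least 3 control SD below untreated wells in both duplicates, with normal baseline fluorescence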;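 also: 0% = blank wells without stimulus and 100% = stimulated no-compound controls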
HEK293 Tl flux = counter-screen for Kir2.1 inhibitors: effect in parental HEK293 cells | FluxOR thallium flux fluorescence; 0% = unstimulated blank wells | 2,300 compounds, 19% hits | shares compounds with KCNQ2 pot | FluxOR signal as % of negative control (100 = no effect), % at 10 µM;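 active = dye signal at least 3 control SD above or below untreated wells in both duplicates, raw fluorescence within 3, either direction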;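 also: percent is based on the flux ratio of peak minus minimum fluorescence over baseline F0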
CHO-K1 Tl ctr = parental CHO-K1 activity in KCNQ2 potentiator counter-screen. shares compounds with KCNQ2 pot. 1,200 compounds, 43% hits. activity increase over 3SD of controls, % at 10 µM. parental CHO-K1 cells, FluxOR thallium flux fluorescence; zero = vehicle mean+3SD, 100% = vehicle-minus-blank window;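 active = signal rise of at least 3 SD above the untreated control mean, in both duplicate wells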;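 also: counter screen of KCNQ2 potentiator hits so any rise reflects channel-independent effects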
KCNQ1 pot spec = tests whether KCNQ2 potentiators also act on human KCNQ1 | CHO KCNQ1 stable, FluxOR thallium flux fluorescence; beyond 3SD, as % of vehicle-control signal | 1,200 compounds, 28% hits | shares compounds with KCNQ2 pot | activation over 3SD threshold, % at 10 µM;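 active = fluorescence ratio rise of at least 3 SD of vehicle wells above their mean, in both replicate wells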;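 also: 0% = vehicle mean plus 3 SD and 100% = vehicle minus unstimulated blank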
KCNQ2 pot confirm = rat KCNQ2 channel potentiator confirmation; AID 2287; 1,200 compounds, 68% hits; potentiation, less the hit threshold, % at 10 µM; shares compounds with KCNQ2 pot; CHO-KCNQ2 cells, FluxOR thallium flux fluorescence;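 active = fluorescence ratio rising 3 SD or more over the vehicle control mean in both replicates, plus primary screen hit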;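 also: peak minus minimum thallium fluorescence divided by baseline after K/Tl stimulus; 0% = vehicle mean plus 3 SD and 100% = vehicle minus unstimulated blank difference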
Kir2-1 sel = mouse Kir2.1 off-target activity of KCNQ2 potentiators; 1,200 compounds, 2% hits; shares compounds with KCNQ2 pot; HEK293 Kir2.1, FluxOR thallium flux fluorescence; activity over 3SD threshold, % at 10 µM;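 active = fluorescence ratio rise of at least 3 SD above the vehicle-control mean, seen in both replicates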;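 also: 0% = vehicle mean plus 3 SD and 100% = vehicle minus no-stimulus blank window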
KCNQ2 W236L pot = rat KCNQ2 W236L mutant potentiation by KCNQ2 potentiators. shares compounds with KCNQ2 pot. CHO KCNQ2-W236L, automated patch clamp current. current increase over 3SD of negative controls (%), hits give high values, % at 25 µM. 940 compounds, 10% hits. AID 2558;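 active = current increase at least 3 SD of the untreated controls above them in both duplicate recordings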
Target sequence (O88943 whole entry W236L, looked up): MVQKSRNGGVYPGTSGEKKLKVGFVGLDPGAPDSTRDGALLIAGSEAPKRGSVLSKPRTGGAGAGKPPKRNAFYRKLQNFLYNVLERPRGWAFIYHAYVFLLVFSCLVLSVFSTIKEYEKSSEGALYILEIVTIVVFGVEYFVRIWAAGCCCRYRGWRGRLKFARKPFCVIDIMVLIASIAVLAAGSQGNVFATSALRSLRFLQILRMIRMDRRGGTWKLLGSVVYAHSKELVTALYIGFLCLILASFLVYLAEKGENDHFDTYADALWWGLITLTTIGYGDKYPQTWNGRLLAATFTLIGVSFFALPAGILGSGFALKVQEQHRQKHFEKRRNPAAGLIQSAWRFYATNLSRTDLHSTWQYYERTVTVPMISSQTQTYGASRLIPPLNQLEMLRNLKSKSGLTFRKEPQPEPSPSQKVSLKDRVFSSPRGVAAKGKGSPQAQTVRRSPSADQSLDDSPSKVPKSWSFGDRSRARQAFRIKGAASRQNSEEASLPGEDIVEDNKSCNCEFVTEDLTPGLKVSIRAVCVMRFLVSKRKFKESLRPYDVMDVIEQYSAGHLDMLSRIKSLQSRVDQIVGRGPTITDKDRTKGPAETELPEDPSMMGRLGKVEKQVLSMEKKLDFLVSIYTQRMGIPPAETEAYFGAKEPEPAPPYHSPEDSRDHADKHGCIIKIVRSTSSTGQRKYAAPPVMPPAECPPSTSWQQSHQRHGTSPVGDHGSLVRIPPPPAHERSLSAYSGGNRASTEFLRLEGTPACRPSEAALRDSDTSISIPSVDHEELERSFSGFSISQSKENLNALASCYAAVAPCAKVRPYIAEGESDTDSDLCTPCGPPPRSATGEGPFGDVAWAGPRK
Active calls of the source: *. A selection: hits, their analogues and other compounds. The true share with any hit is near 1.6%.

`COc1cccc(CNCC(O)(c2ccc(Cl)cc2)c2ccc(Cl)cc2)c1` gave KCNQ2 block inactive.
`CC(C)(C)OC(=O)NCC1CCC(C(=O)NC[C@H](CC(=O)O)c2ccc(Cl)cc2)CC1` (stereo partly drawn) gave KCNQ2 pot 0.46 and KCNQ2 block inactive.
CS(=O)(=O)c1cccc(C(=O)Nc2ccc3c(c2)OCCCO3)c1 was read as KCNQ2 block inactive.
`CCOc1cc2[nH]c(=S)n(CCOC)c(=O)c2cc1OCC` gave KCNQ2 pot 0.16 and KCNQ2 block inactive.
`COc1ccc2[nH]c3c(N4CC(C)OC(C)C4)ncnc3c2c1` (stereo not drawn) gave KCNQ2 pot 0.36 and KCNQ2 block inactive.
CN(CCOCCOc1ccc2ccccc2c1)Cc1ccccc1 was read as KCNQ2 block inactive, Kir21 conf inh 17%* and HEK293 Tl flux inactive.
`CCN(CC)C(=O)c1cn(CCC#N)nc1-c1ccc(F)cc1` gave KCNQ2 pot 0.11 and KCNQ2 block inactive.
`COc1ccc(CNCCC(c2ccc(F)cc2)c2ccc(OC(C)C)cc2)cc1OC` (stereo not drawn) gave KCNQ2 block inactive, Kir21 conf inh 44%* and HEK293 Tl flux inactive.
Cc1ccc(C(OCC(O)CNCc2ccc(F)cc2)c2ccccc2)cc1 (stereo not drawn) was read as KCNQ2 block inactive, Kir21 conf inh 34%* and HEK293 Tl flux inactive.
For COc1cc(/C=C2\C(=O)ON=C2c2ccccc2)cc(Br)c1O the results were KCNQ2 pot 2, KCNQ2 block inactive, Kir21 conf inh inactive and HEK293 Tl flux 51%*.
`CCOC(=O)CSc1nnc([C@H](Cc2ccccc2)NC(=O)OC(C)(C)C)o1` gave KCNQ2 block inactive.
`Cc1cccc(CC(=O)NCCn2c(C)cc3ccccc32)c1` gave KCNQ2 pot 6.9*, KCNQ2 block inactive, Kir21 conf inh inactive, HEK293 Tl flux inactive, CHO-K1 Tl ctr 87*, KCNQ1 pot spec -3, KCNQ2 pot confirm 17*, Kir2-1 sel -39 and KCNQ2 W236L pot inactive.
`CC(C)c1ccc(OCC(O)CNC(C)c2ccccc2)cc1` (stereo not drawn) gave KCNQ2 pot 2.2, KCNQ2 block inactive, Kir21 conf inh 28%* and HEK293 Tl flux inactive.
Screening CCCCc1nc(SCCOC)c2c(=O)n(C)c(=O)n(C)c2n1 returned KCNQ2 pot 2 and KCNQ2 block inactive.
`CN1CCN(c2nnc(-c3ccccc3)c(-c3ccccc3)n2)CC1` gave KCNQ2 pot 1 and KCNQ2 block inactive.
`CCc1ccc(CN(C)C(=O)c2cc(=O)c3ccccc3o2)cc1` gave KCNQ2 block inactive.
`Cc1nc(SCC(=O)N2CCOCC2)c2c(=O)n(C)c(=O)n(C)c2n1` gave KCNQ2 pot 1.1 and KCNQ2 block inactive.
For O=C(NCc1ccc2c(c1)OCO2)NC1CCCCC1 the results were KCNQ2 pot 5.7*, KCNQ2 block inactive, Kir21 conf inh inactive, HEK293 Tl flux inactive, CHO-K1 Tl ctr 38*, KCNQ1 pot spec -10, KCNQ2 pot confirm -19 and Kir2-1 sel -23.
For COc1ccc(C(=O)Nc2nc(-c3cccs3)cs2)cc1 the results were KCNQ2 pot 1.4 and KCNQ2 block inactive.
Screening CC(C)(C)c1ccc(/C=C2/SC(N3CCCC3)=NC2=O)cc1 returned KCNQ2 pot 6.9*, KCNQ2 block inactive, Kir21 conf inh inactive, HEK293 Tl flux inactive, CHO-K1 Tl ctr 4.3*, KCNQ1 pot spec -9, KCNQ2 pot confirm 12*, Kir2-1 sel -14 and KCNQ2 W236L pot 0.6%*.
`Cc1ccc(C)c(NC(=O)C2CC3CCC2C3)c1` (stereo not drawn) gave KCNQ2 pot 21*, KCNQ2 block inactive, Kir21 conf inh inactive, HEK293 Tl flux inactive, CHO-K1 Tl ctr -8, KCNQ1 pot spec 1.6*, KCNQ2 pot confirm 57*, Kir2-1 sel -38 and KCNQ2 W236L pot inactive.
`CN(CC(=O)NCc1ccccc1F)S(=O)(=O)c1ccc(Cl)cc1` gave KCNQ2 block inactive.
COc1ccc(/C(C)=N/NC(=O)c2ccc(CSc3nncn3C)cc2)cc1 was read as KCNQ2 pot 1.1 and KCNQ2 block inactive.
Screening COc1ccccc1C(=O)NNC(=O)C(=O)NC(C)(C)C returned KCNQ2 pot 3.8 and KCNQ2 block inactive.
For COC(=O)[C@H](Cc1c[nH]c2ccccc12)NC(=O)NCc1ccccc1 the results were KCNQ2 block inactive.
`COc1ccc(C(=O)N(Cc2ccco2)Cc2cccs2)c(O)c1` gave KCNQ2 block inactive.
COc1cc(S(=O)(=O)n2cnc3ccccc32)ccc1Br was read as KCNQ2 pot 2.2 and KCNQ2 block inactive.
Cc1ccc(CN2C(=O)C(C)Nc3ncnc(N4CCN(c5ccccn5)CC4)c32)cc1 (stereo not drawn) was read as KCNQ2 block inactive.
Cc1cc(O)cc(C)c1NS(=O)(=O)c1ccc2ccccc2c1 was read as KCNQ2 pot 2.7, KCNQ2 block inactive, Kir21 conf inh 56%* and HEK293 Tl flux inactive.
